Laboratory results as given in the supplement of paper PMC8728848.
Shown is part of a subset that was picked to be rich in the strongest signals.

Experiments:
Experiment in all cases: glycan array binding signal (z-score within array); higher = stronger binding
Details in all cases: glycan notation: IUPAC condensed, linker removed
[1] = tested on: Gal(b1-3)[Fuc(a1-4)]GlcNAc
Method in brief: (§1)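 From the Consortium for Functional Glycomics database, 3228 arrays were curated, keeping only those whose protein sequence was available. Binding is given as a within-array Z-score averaged across arrays sharing a protein sequence and across linkers. Negative Z-scores can be read as non-binding.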

[2] = tested on: Gal(b1-4)GlcNAc(b1-2)Man(a1-3)Man(b1-4)GlcNAc(b1-4)GlcNAc
Method in brief: as §1

[3] = tested on: Gal(b1-4)GlcNAc(b1-2)Man(a1-3)[Gal(b1-4)GlcNAc(b1-2)Man(a1-6)]Man(b1-4)GlcNAc(b1-4)[Fuc(a1-6)]GlcNAc
Method in brief: as §1

[4] = tested on: Gal(b1-4)GlcNAc(b1-2)Man(a1-3)[Gal(b1-4)GlcNAc(b1-2)Man(a1-6)][Gal(b1-4)GlcNAc(b1-4)]Man(b1-4)GlcNAc(b1-4)[Fuc(a1-6)]GlcNAc
Method in brief: as §1

[5] = tested on: Gal(b1-4)GlcNAc(b1-2)Man(a1-3)[Gal(b1-4)GlcNAc(b1-2)][GlcNAc(b1-4)]Man(b1-4)GlcNAc(b1-4)GlcNAc
Method in brief: as §1

[6] = tested on: Gal(b1-4)GlcNAc(b1-2)[Gal(b1-4)GlcNAc(b1-4)]Man(a1-3)[Gal(b1-4)GlcNAc(b1-2)[Gal(b1-4)GlcNAc(b1-6)]Man(a1-6)]Man(b1-4)GlcNAc(b1-4)GlcNAc
Method in brief: as §1

[7] = tested on: Gal(b1-4)GlcNAc(b1-2)[Gal(b1-4)GlcNAc(b1-4)]Man(a1-3)[GlcNAc(b1-4)][Gal(b1-4)GlcNAc(b1-2)Man(a1-6)]Man(b1-4)GlcNAc(b1-4)GlcNAc
Method in brief: as §1

[8] = tested on: Gal(b1-4)GlcNAc(b1-3)Gal(b1-4)GlcNAc(b1-2)Man(a1-3)[Gal(b1-4)GlcNAc(b1-3)Gal(b1-4)GlcNAc(b1-2)Man(a1-6)]Man(b1-4)GlcNAc(b1-4)GlcNAc
Method in brief: as §1

[9] = tested on: Gal(b1-4)GlcNAc(b1-3)Gal(b1-4)GlcNAc(b1-3)Gal(b1-4)GlcNAc(b1-2)Man(a1-3)[Gal(b1-4)GlcNAc(b1-3)Gal(b1-4)GlcNAc(b1-3)Gal(b1-4)GlcNAc(b1-2)Man(a1-6)]Man(b1-4)GlcNAc(b1-4)[Fuc(a1-6)]GlcNAc
Method in brief: as §1

[10] = tested on: Gal(b1-4)GlcNAc(b1-3)Gal(b1-4)GlcNAc(b1-3)Gal(b1-4)GlcNAc(b1-2)[Gal(b1-4)GlcNAc(b1-3)Gal(b1-4)GlcNAc(b1-3)Gal(b1-4)GlcNAc(b1-6)]Man(a1-6)[Gal(b1-4)GlcNAc(b1-3)Gal(b1-4)GlcNAc(b1-3)Gal(b1-4)GlcNAc(b1-2)Man(a1-3)]Man(b1-4)GlcNAc(b1-4)[Fuc(a1-6)]GlcNAc
Method in brief: as §1

[11] = tested on: Gal(b1-3)[Neu5Ac(a2-6)]GlcNAc(b1-6)Gal(b1-4)Glc
Method in brief: as §1

[12] = tested on: Gal(b1-3)[GlcNAc(b1-6)]GalNAc
Method in brief: as §1

[13] = tested on: Gal(b1-4)GalNAc(a1-3)[Fuc(a1-2)]Gal(b1-4)GlcNAc
Method in brief: as §1

Gal(b1-4)Gal = tested on: Gal(b1-4)Gal
Method in brief: as §1

Gal(b1-4)Glc6S = tested on: Gal(b1-4)Glc6S
Method in brief: as §1

[14] = tested on: Gal(b1-3)[Neu5Ac(a2-6)]GlcNAc(b1-4)Gal(b1-4)Glc
Method in brief: as §1

[15] = tested on: Gal(b1-4)GlcNAc(b1-3)Gal(b1-4)GlcNAc(b1-2)[Gal(b1-4)GlcNAc(b1-3)Gal(b1-4)GlcNAc(b1-6)]Man(a1-6)[Gal(b1-4)GlcNAc(b1-3)Gal(b1-4)GlcNAc(b1-2)Man(a1-3)]Man(b1-4)GlcNAc(b1-4)[Fuc(a1-6)]GlcNAc
Method in brief: as §1

[16] = tested on: Gal(b1-4)GlcNAc(b1-2)[Gal(b1-4)GlcNAc(b1-6)]Man(a1-6)[GlcNAc(b1-4)][Gal(b1-4)GlcNAc(b1-2)Man(a1-3)]Man(b1-4)GlcNAc(b1-4)GlcNAc
Method in brief: as §1

[17] = tested on: Gal(b1-4)GlcNAc(b1-2)Man(a1-6)Man(b1-4)GlcNAc(b1-4)GlcNAc
Method in brief: as §1

[18] = tested on: Gal(b1-4)GlcNAc(b1-3)Gal(b1-4)GlcNAc(b1-3)Gal(b1-4)GlcNAc(b1-2)Man(a1-3)[Gal(b1-4)GlcNAc(b1-3)Gal(b1-4)GlcNAc(b1-3)Gal(b1-4)GlcNAc(b1-2)Man(a1-6)]Man(b1-4)GlcNAc(b1-4)GlcNAc
Method in brief: as §1

Sequence of CHI3L1 (Homo sapiens), P36222 (P36222 whole entry): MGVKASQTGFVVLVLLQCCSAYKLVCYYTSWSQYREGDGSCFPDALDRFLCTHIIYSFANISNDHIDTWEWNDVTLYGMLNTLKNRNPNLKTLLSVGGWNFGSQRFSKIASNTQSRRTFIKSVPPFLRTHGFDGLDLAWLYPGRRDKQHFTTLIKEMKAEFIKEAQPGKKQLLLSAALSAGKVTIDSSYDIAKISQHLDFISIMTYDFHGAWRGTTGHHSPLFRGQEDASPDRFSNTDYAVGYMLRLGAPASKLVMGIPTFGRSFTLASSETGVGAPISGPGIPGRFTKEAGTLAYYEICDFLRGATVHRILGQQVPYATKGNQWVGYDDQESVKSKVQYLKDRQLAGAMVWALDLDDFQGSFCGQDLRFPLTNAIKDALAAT
Sequence of PILRb (Mus musculus), Q2YSF2 (Q2YSF2 entry or part of it): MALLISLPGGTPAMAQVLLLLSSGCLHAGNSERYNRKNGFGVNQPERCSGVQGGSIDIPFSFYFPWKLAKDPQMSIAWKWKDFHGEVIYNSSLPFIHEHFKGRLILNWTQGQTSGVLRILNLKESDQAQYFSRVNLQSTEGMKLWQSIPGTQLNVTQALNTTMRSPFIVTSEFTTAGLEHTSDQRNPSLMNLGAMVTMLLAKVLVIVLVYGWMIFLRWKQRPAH
Sequence of Avaren (Actinomycete K97) (chain, as listed by the source): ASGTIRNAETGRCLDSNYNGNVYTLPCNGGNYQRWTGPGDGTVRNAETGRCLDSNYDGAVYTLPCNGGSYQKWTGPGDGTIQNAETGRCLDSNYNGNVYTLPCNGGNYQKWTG
Sequence of 6RG (Lolium perenne) (chain, as listed by the source): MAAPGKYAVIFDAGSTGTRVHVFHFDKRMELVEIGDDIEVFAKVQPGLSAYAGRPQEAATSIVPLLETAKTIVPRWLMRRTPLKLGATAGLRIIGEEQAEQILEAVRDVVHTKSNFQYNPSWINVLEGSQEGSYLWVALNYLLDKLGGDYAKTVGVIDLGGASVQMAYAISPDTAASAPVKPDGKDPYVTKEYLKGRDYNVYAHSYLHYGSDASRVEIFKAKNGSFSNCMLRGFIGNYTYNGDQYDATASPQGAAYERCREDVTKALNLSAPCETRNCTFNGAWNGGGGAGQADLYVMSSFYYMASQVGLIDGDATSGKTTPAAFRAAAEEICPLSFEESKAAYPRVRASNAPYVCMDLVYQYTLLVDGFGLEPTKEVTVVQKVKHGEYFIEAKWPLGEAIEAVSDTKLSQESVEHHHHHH
Sequence of Aggrecan (Rattus norvegicus), NP_071526 (chain, as listed by the source): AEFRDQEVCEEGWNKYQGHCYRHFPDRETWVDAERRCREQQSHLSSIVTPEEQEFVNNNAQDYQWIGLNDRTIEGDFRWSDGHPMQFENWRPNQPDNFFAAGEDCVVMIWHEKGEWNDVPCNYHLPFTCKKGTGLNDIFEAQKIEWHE
Sequence of Neurocan (Homo sapiens), O14594 (O14594 other isoform, or with tags, fused parts or gaps): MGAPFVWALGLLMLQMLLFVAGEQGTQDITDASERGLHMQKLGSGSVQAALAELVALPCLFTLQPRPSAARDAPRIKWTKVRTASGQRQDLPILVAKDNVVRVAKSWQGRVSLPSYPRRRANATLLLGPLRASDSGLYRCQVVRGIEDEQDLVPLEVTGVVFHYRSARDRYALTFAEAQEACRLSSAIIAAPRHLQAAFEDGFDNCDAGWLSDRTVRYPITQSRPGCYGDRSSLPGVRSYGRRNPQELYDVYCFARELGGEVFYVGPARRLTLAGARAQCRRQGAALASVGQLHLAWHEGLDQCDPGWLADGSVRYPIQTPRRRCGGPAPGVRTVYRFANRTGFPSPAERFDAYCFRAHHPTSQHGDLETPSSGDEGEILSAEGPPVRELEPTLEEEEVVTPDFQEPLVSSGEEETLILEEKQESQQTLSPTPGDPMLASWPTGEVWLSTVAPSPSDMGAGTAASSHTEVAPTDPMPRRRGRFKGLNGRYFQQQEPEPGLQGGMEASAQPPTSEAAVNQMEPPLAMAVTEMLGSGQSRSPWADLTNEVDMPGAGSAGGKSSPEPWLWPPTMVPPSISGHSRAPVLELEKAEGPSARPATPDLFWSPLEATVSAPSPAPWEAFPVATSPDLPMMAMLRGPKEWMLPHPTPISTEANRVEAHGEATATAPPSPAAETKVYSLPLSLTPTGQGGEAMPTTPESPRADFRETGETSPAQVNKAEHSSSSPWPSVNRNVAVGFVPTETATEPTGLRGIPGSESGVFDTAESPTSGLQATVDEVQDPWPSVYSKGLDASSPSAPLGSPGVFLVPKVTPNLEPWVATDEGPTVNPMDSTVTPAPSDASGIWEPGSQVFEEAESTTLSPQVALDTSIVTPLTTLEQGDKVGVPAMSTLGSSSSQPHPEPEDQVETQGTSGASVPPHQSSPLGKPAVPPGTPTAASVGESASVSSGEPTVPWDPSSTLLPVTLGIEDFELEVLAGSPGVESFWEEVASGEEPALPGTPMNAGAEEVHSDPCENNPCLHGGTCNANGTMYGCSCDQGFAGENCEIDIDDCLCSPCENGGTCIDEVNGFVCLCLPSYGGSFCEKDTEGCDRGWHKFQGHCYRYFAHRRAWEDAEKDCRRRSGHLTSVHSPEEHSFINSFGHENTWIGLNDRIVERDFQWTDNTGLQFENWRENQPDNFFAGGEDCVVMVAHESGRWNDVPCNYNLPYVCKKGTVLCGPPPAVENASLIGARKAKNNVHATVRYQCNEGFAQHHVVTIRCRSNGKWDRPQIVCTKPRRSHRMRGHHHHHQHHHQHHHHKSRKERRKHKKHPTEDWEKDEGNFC
Sequence of 6RG (Lolium perenne), B9U140 (B9U140 entry or part of it): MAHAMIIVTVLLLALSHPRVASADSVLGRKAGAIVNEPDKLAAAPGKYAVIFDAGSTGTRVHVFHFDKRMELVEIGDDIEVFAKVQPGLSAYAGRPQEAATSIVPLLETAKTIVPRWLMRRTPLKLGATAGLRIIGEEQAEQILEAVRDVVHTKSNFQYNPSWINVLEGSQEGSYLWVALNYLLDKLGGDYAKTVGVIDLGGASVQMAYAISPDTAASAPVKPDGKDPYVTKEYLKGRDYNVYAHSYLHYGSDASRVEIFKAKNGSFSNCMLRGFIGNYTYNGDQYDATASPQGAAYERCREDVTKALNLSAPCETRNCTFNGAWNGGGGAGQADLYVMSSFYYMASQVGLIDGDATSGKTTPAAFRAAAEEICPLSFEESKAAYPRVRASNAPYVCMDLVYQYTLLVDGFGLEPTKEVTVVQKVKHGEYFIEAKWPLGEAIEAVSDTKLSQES
Sequence of C3b (Homo sapiens), P01024 (P01024 23-667): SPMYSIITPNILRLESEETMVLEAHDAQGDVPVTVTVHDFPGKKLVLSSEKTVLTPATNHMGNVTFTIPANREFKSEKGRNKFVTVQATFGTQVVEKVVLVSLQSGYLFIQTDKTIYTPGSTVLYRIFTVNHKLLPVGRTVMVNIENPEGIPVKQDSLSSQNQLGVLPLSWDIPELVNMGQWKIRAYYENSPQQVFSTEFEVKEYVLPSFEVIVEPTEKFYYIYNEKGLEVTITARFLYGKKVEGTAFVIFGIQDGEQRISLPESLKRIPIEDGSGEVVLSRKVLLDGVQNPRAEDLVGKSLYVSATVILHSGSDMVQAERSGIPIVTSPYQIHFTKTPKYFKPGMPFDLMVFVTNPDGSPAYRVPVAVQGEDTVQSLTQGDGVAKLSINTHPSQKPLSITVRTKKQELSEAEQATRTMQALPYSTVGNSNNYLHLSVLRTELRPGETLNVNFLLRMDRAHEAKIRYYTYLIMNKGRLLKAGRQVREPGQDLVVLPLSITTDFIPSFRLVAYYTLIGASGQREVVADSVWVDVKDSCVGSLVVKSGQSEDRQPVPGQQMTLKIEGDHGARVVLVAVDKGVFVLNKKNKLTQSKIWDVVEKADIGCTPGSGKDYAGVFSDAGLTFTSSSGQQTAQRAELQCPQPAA
Sequence of wLAT-1A (Homo sapiens), Q01650 (Q01650 whole entry): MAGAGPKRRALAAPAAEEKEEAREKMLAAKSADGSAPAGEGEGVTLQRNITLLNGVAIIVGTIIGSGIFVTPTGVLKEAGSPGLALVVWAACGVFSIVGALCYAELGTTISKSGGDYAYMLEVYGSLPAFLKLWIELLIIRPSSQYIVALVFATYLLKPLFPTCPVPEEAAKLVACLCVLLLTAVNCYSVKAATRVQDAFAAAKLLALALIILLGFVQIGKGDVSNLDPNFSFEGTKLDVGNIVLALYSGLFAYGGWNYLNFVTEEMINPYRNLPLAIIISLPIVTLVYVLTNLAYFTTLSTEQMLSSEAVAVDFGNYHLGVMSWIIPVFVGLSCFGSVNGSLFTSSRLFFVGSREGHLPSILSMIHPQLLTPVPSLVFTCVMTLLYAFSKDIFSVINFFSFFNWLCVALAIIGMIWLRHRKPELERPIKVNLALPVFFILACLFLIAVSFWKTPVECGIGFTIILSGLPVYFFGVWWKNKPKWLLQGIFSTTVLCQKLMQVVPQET
Sequence of PILRa (Mus musculus), Q2YSF3 (Q2YSF3 entry or part of it): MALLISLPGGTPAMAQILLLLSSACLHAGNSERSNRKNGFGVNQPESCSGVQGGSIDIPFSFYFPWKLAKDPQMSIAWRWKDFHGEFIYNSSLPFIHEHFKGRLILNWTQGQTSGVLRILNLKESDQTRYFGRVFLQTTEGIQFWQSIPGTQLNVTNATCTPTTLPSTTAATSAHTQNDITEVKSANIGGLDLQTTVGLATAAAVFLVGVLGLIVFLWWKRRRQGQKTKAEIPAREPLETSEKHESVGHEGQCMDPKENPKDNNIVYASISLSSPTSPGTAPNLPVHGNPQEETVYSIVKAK
Sequence of Regenerating Gene IV (Homo sapiens), Q9BYZ8 (Q9BYZ8 whole entry, looked up): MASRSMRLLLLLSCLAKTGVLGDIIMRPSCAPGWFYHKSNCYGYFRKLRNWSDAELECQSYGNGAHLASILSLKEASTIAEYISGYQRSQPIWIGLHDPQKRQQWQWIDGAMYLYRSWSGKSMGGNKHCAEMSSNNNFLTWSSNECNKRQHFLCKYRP

For Siglec-8 (Homo sapiens), Q9NYZ4, the “glycan array binding signal (z-score)” value ([1]; mutation: R125K) was -0.408, the “glycan array binding signal (z-score)” value [2] was -0.306 and the “glycan array binding signal (z-score)” value [3] was -0.08. The “glycan array binding signal (z-score)” value ([4]; mutation: R125K) was -0.535, the “glycan array binding signal (z-score)” value [5] was -0.068 and the “glycan array binding signal (z-score)” value [6] was -0.067. The “glycan array binding signal (z-score)” value ([7]; mutation: R125K) was -0.113, the “glycan array binding signal (z-score)” value [8] was 0.515 and the “glycan array binding signal (z-score)” value ([8]; mutation: R125K) was 2.56. For the same substance, the “glycan array binding signal (z-score)” value [9] was 0.69 and the “glycan array binding signal (z-score)” value ([10]; mutation: R125K) was 0.13.
With 6RG (Lolium perenne), B9U140 the “glycan array binding signal (z-score)” value [11] was -0.249.
For 6RG (Lolium perenne), the “glycan array binding signal (z-score)” value [12] was -0.16 and the “glycan array binding signal (z-score)” value [11] was 4.25.
PILRb (Mus musculus), Q2YSF2 was tested, and the “glycan array binding signal (z-score)” value [13] was -0.547, the “glycan array binding signal (z-score)” value (Gal(b1-4)Gal) was 0.167 and the “glycan array binding signal (z-score)” value (Gal(b1-4)Glc6S) was 1.22. The “glycan array binding signal (z-score)” value [5] was -0.5.
wLAT-1A (Homo sapiens), Q01650 was tested, and the “glycan array binding signal (z-score)” value [13] was -0.62.
For C3b (Homo sapiens), P01024, the “glycan array binding signal (z-score)” value [1] was 0.283.
For HARE (Homo sapiens), Q8WWQ8, the “glycan array binding signal (z-score)” value [12] was -0.451 and the “glycan array binding signal (z-score)” value [14] was 1.92.
In the case of MpAFP RI GFP (Marinomonas primoryensis), the “glycan array binding signal (z-score)” value [12] is reported as -0.258, the “glycan array binding signal (z-score)” value (Gal(b1-4)Gal) is reported as -0.4 and the “glycan array binding signal (z-score)” value [8] is reported as 2.61. For the same substance, the “glycan array binding signal (z-score)” value [15] was 5.48 and the “glycan array binding signal (z-score)” value [10] was 3.87.
For Neurocan (Homo sapiens), O14594, the “glycan array binding signal (z-score)” value [2] was 0.015.
In the case of “Regenerating Gene IV (Homo sapiens), Q9BYZ8”, the “glycan array binding signal (z-score)” value (Gal(b1-4)Glc6S) is reported as 2.4.
For Aggrecan (Rattus norvegicus), NP_071526, the “glycan array binding signal (z-score)” value [1] was 4.94 and the “glycan array binding signal (z-score)” value [11] was -0.144.
For PILRa (Mus musculus), Q2YSF3, the “glycan array binding signal (z-score)” value [16] was -0.088.
In the case of CHI3L1 (Homo sapiens), P36222, the “glycan array binding signal (z-score)” value [2] is reported as -0.118, the “glycan array binding signal (z-score)” value [17] is reported as -0.062 and the “glycan array binding signal (z-score)” value [7] is reported as -0.131.
In the case of Avaren (Actinomycete K97), the “glycan array binding signal (z-score)” value [4] is reported as -0.121 and the “glycan array binding signal (z-score)” value [18] is reported as -0.051.
